PubChem BioAssay AID1159580 (chemical genetic matrix, 2015)
Values joined by “and” are separate entries in the source; they are usually repeats but may differ in a detail not shown here. Equal values may be shown once. Screen size: about 5,500 compounds; about 2,000 (36%) were called active. Roughly 18% stayed inconclusive and do not appear here. No stated cut-off is given here; in the data, active means normalized growth mostly below about 0.91 (no sharp cut-off); inconclusive means no clear call, values can overlap the other calls; inactive means mostly above about 0.92. The list shows a part of the results.

Assay: chemical genetic growth profiling, strain panel (AID 1159580);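 further: tested at 20 µM; growth read once vehicle control cultures reached saturation at 30 °C; 1 = growth at the plate median or of vehicle wells; lower values mean less growth of the strain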
Conditions: S. cerevisiae deletion strains, growth OD

Measured: normalized growth

O=c1ccc2cc(O)c(O)cc2o1
inactive: locus YAL013W, strain DEP1, active compounds read low 1.01 | locus YAL021C, strain ccr4, active compounds read low 1.01 | locus YAL026C, strain drs2, active compounds read low 0.992 | locus YAL030W, strain snc1, active compounds read low 1.03 | locus YBL061C, strain skt5, active compounds read low 1 | locus YBR009C, strain hhf1, active compounds read low 1.03 | locus YBR021W, strain FUR4, active compounds read low 0.974 | locus YBR023C, strain chs3, active compounds read low 1 | locus YBR171W, strain sec66, active compounds read low 1 | locus YBR229C, strain ROT2, active compounds read low 1.01 | locus YBR231C, strain swc5, active compounds read low 0.966 | locus YBR279W, strain paf1, active compounds read low 1.01 | locus YCL011C, strain gbp2, active compounds read low 1.03 | locus YCL016C, strain dcc1, active compounds read low 1 | locus YCL029C, strain bik1, active compounds read low 0.989 | locus YCL061C, strain MRC1, active compounds read low 1 | locus YCL069W, strain vba3, active compounds read low 0.999 | locus YCR088W, strain abp1, active compounds read low 1.01 | locus YDL005C, strain med2, active compounds read low 1.02 | locus YDL035C, strain GPR1, active compounds read low 0.999 | locus YDL040C, strain nat1, active compounds read low 1.02 | locus YDL074C, strain BRE1, active compounds read low 1 | locus YDL101C, strain DUN1, active compounds read low 1.01 | locus YDL185W, strain tfp1, active compounds read low 0.987 | locus YDL192W, strain arf1, active compounds read low 0.991 | locus YDR001C, strain nth1, active compounds read low 0.994 | locus YDR069C, strain doa4, active compounds read low 1.03 | locus YDR101C, strain arx1, active compounds read low 0.98 | locus YDR137W, strain rgp1, active compounds read low 0.913 | locus YDR159W, strain sac3, active compounds read low 0.968 | locus YDR162C, strain NBP2, active compounds read low 1.01 | locus YDR195W, strain ref2 1.01 | locus YDR297W, strain sur2, active compounds read low 1.01 | locus YDR318W, strain mcm21, active compounds read low 0.996 | locus YDR334W, strain swr1, active compounds read low 1 | locus YDR335W, strain msn5, active compounds read low 0.99 | locus YDR388W, active compounds read low 0.996 | locus YDR392W, strain spt3, active compounds read low 1.01 | locus YDR502C, strain sam2, active compounds read low 0.997 | locus YEL003W, strain gim4, active compounds read low 1.03 | locus YEL037C, strain rad23, active compounds read low 1 | locus YEL061C, strain CIN8 (second series), active compounds read low 0.997 | locus YEL061C, strain CIN8, active compounds read low 1.01 | locus YER015W, strain faa2, active compounds read low 0.993 | locus YER016W, strain bim1, active compounds read low 0.975 | locus YER110C, active compounds read low 0.991 | locus YER111C, strain swi4, active compounds read low 0.99 | locus YER155C, strain BEM2 (second series), active compounds read low 1.1 | locus YER155C, strain BEM2, active compounds read low 1 | locus YER167W, strain BCK2, active compounds read low 1.01 | locus YFR010W, strain ubp6, active compounds read low 1 | locus YGL078C, strain dbp3, active compounds read low 0.984 | locus YGL086W, strain mad1, active compounds read low 0.987 | locus YGL167C, strain pmr1, active compounds read low 0.998 | locus YGL173C, strain kem1, active compounds read low 0.975 | locus YGL227W, strain vid30, active compounds read low 0.999 | locus YGL240W, strain doc1, active compounds read low 1.05 | locus YGL248W, strain PDE1, active compounds read low 1.01 | locus YGL253W, strain hxk2, active compounds read low 0.984 | locus YGR078C, strain PAC10, active compounds read low 1.01 | locus YGR135W, strain pre9, active compounds read low 0.987 | locus YGR252W, strain gcn5, active compounds read low 0.942 | locus YHR013C, strain ard1, active compounds read low 1.01 | locus YHR027C, strain rpn1, active compounds read low 0.973 | locus YHR030C, strain SLT2, active compounds read low 1.01 and 0.971 | locus YHR079C, strain IRE1 (second series), active compounds read low 0.99 | locus YHR079C, strain IRE1, active compounds read low 0.976 | locus YHR094C, strain hxt1, active compounds read low 0.996 | locus YHR129C, strain ARP1, active compounds read low 1.01 | locus YHR142W, strain chs7, active compounds read low 0.979 | locus YHR200W, strain rpn10, active compounds read low 0.99 | locus YIL066C, strain RNR3, active compounds read low 1.01 | locus YIL073C, strain SPO22, active compounds read low 0.976 | locus YIL125W, strain kgd1, active compounds read low 0.984 | locus YIR030C, strain dcg1, active compounds read low 0.996 | locus YJL092W, strain hpr5, active compounds read low 1.01 | locus YJL095W, strain BCK1 (second series), active compounds read low 1.02 | locus YJL095W, strain BCK1, active compounds read low 1.02 and 0.993 | locus YJL115W, strain asf1, active compounds read low 1.01 | locus YJL129C, strain trk1, active compounds read low 0.973 | locus YJL134W, strain LCB3, active compounds read low 1.02 | locus YJL154C, strain vps35, active compounds read low 1.01 | locus YJL164C, strain tpk1, active compounds read low 1.02 | locus YJL166W, strain qcr8, active compounds read low 1.02 | locus YJL168C, strain set2, active compounds read low 0.985 | locus YJL187C, strain SWE1 (second series), active compounds read low 1.02 | locus YJR043C, strain POL32, active compounds read low 1.02 | locus YJR066W, strain TOR1, active compounds read low 0.978 | locus YKL009W, strain mrt4, active compounds read low 1.01 | locus YKL068W, active compounds read low 1 | locus YKL085W, strain MDH1 (second series), active compounds read low 1 | locus YKL085W, strain MDH1, active compounds read low 1 | locus YKL160W, strain elf1, active compounds read low 0.961 | locus YKL190W, strain CNB1, active compounds read low 1.01 | locus YKR001C, strain vps1, active compounds read low 0.953 | locus YKR026C, strain gcn3, active compounds read low 0.997 | locus YKR091W, strain srl3, active compounds read low 1 | locus YLL001W, strain dnm1, active compounds read low 1.02 | locus YLL026W, active compounds read low 0.999 | locus YLL041C, strain sdh2, active compounds read low 0.995 | locus YLR027C, strain aat2, active compounds read low 1 | locus YLR039C, strain RIC1, active compounds read low 1 | locus YLR058C, strain SHM2, active compounds read low 1.02 | locus YLR102C, strain apc9, active compounds read low 0.987 | locus YLR113W, strain HOG1, active compounds read low 0.957 | locus YLR221C, strain rsa3, active compounds read low 1.02 | locus YLR258W, strain gsy2, active compounds read low 0.994 | locus YLR262C, strain YPT6 (second series), active compounds read low 1.05 | locus YLR262C, strain YPT6, active compounds read low 1.01 | locus YLR268W, strain sec22, active compounds read low 0.972 | locus YLR320W, strain mms22, active compounds read low 1.04 | locus YLR330W, strain CHS5, active compounds read low 1.02 | locus YLR342W, strain FKS1 (second series), active compounds read low 0.965 | locus YLR342W, strain FKS1, active compounds read low 1.02 | locus YLR357W, strain rsc2, active compounds read low 0.994 | locus YLR370C, strain arc18, active compounds read low 1.01 | locus YLR371W, strain rom2, active compounds read low 0.982 | locus YLR384C, strain iki3, active compounds read low 1 | locus YLR418C, strain cdc73, active compounds read low 0.953 | locus YML016C, strain PPZ1, active compounds read low 1.02 | locus YML032C, strain rad52, active compounds read low 1 | locus YML120C, strain ndi1, active compounds read low 1.01 | locus YML124C, strain tub3, active compounds read low 0.996 | locus YMR058W, strain fet3, active compounds read low 0.97 | locus YMR078C, strain ctf18, active compounds read low 0.989 | locus YMR125W, strain sto1, active compounds read low 1.02 | locus YMR129W, active compounds read low 1 | locus YMR205C, strain PFK2, active compounds read low 1.02 | locus YMR223W, strain ubp8, active compounds read low 0.985 | locus YMR231W, strain pep5, active compounds read low 1 | locus YMR263W, strain SAP30, active compounds read low 1 | locus YMR307W, strain GAS1, active compounds read low 0.983 | locus YNL067W, strain RPL9B, active compounds read low 0.989 | locus YNL071W, strain lat1, active compounds read low 1.01 | locus YNL183C, strain NPR1, active compounds read low 0.921 | locus YNL209W, strain ssb2, active compounds read low 1 | locus YNL233W, strain BNI4, active compounds read low 1.01 | locus YNL248C, strain rpa49, active compounds read low 1.03 | locus YNL250W, strain rad50, active compounds read low 1.01 | locus YNL271C, strain bni1, active compounds read low 0.99 | locus YNL298W, strain CLA4, active compounds read low 0.994 | locus YNL307C, strain MCK1, active compounds read low 0.984 | locus YNL322C, strain KRE1 (second series), active compounds read low 1 | locus YNL322C, strain KRE1, active compounds read low 1.01 | locus YNR049C, strain mso1, active compounds read low 1.01 | locus YNR052C, strain pop2, active compounds read low 0.983 | locus YOL006C, strain TOP1, active compounds read low 1.01 | locus YOL012C, strain htz1 0.571 | locus YOL147C, strain pex11, active compounds read low 0.997 | locus YOR001W, strain rrp6, active compounds read low 1.03 | locus YOR061W, strain CKA2, active compounds read low 1.02 | locus YOR069W, strain VPS5, active compounds read low 1.01 | locus YOR070C, strain gyp1, active compounds read low 1 | locus YOR080W, strain dia2, active compounds read low 1 | locus YOR083W, strain WHI5, active compounds read low 0.942 | locus YOR106W, strain vam3, active compounds read low 0.913 | locus YOR136W, strain idh2, active compounds read low 0.993 | locus YOR144C, strain elg1, active compounds read low 0.983 | locus YOR184W, strain ser1, active compounds read low 0.992 | locus YOR231W, strain MKK1, active compounds read low 0.98 | locus YOR265W, strain rbl2, active compounds read low 0.989 | locus YOR270C, strain vph1, active compounds read low 1.06 | locus YOR290C, strain snf2, active compounds read low 1 | locus YOR316C, strain cot1, active compounds read low 0.998 | locus YPL051W, strain arl3, active compounds read low 1 | locus YPL055C, strain LGE1, active compounds read low 0.99 | locus YPL078C, strain atp4, active compounds read low 0.986 | locus YPL106C, strain sse1, active compounds read low 0.983 | locus YPL240C, strain hsp82, active compounds read low 1 | locus YPL256C, strain CLN2, active compounds read low 1 | locus YPR119W, strain clb2, active compounds read low 0.994 | locus YPR141C, strain kar3, active compounds read low 0.993 | locus YPR163C, strain tif3, active compounds read low 1 | locus YPR167C, strain met16, active compounds read low 0.993 | strain wtn01, active compounds read low 0.979
